Test results reported in PubChem BioAssay.
Calls of active or inactive are those of the source. Unless noted, the rule behind the calls is not given here.

Key:
[1] = system: Wnt5a (protein binding on small-molecule microarray); test: Wnt5a binders on small-molecule microarray, primary screen, biophysical, 635/667 nm fluorescence (AID 1142); settings: 635 nm fluorescence, higher = more signal;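 note: fluorescence read at 667 nm with signal to noise per printed feature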
[2] = cell viability in Huh7 cells, primary screen, cytotoxicity control for HCV replication inhibitor project, CellTiter-Glo luminescence, basal, 48 h (AID 1143); settings: Huh7 HCV replicon, higher = more signal, called active from +8 up or from −8 down;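 note: Huh7 hepatoma cells carrying a hepatitis C replication reporter with no stimulus; test concentration not given here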
[3] = P. aeruginosa biofilm formation inhibitors, primary screen, PAO1 strain, BacTiter-Glo luminescence, LB-PBS (AID 1144); settings: 12 h, higher = more signal
[4] = CREB reporter modulators without forskolin, primary screen, cell-based, PC12, CRE-LacZ reporter, unstimulated (AID 1145); settings: no forskolin, luminescence, 4.5 h, higher = more signal, called active from +8 up or from −8 down
[5] = CREB reporter modulators under forskolin, primary screen, cell-based, PC12, CRE-LacZ reporter, forskolin-stimulated (AID 1146); settings: luminescence, 4.5 h, higher = more signal, called active from +8 up or from −8 down;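 note: PC12 cells with 6xCRE LacZ reporter stimulated by forskolin 10 µM; beta-galactosidase reporter signal reflecting CREB driven transcription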
[6] = molecular target: Streptavidin (Streptomyces avidinii) (UniProt P22629); test: streptavidin binders on small-molecule microarray, primary screen, artefact control for SMM compound annotation, biophysical, 635/667 nm fluorescence (AID 1147); settings: streptavidin binding, higher = more signal;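 note: signal reflects streptavidin binding to arrayed compounds as a control protein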
[7] = small-molecule binders of probe aInhba, primary screen, biochemical, small-molecule microarray, 635/667 nm fluorescence (AID 1148); settings: higher = more signal;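 note: score merges 667nm spot fluorescence with signal-to-noise for antibody binding to printed compounds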
[8] = molecular target: Torsin-1A (Homo sapiens) (UniProt O14656); test: torsin A binders from cell lysate, primary screen, small-molecule microarray, wild-type, 635/667 nm (AID 1149); settings: COS7 hTOR1A-WT lysate, 635 nm fluorescence, higher = more signal
[9] = molecular target: Torsin-1A (Homo sapiens) (UniProt O14656); test: small-molecule binders of mutant TOR1A in lysate, primary screen, cell lysate, small-molecule microarray, COS7 lysate, 635/667 nm fluorescence (AID 1150); settings: COS7 hTOR1A mutant lysate, 635 nm fluorescence, higher = more signal;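 note: score pools 667 nm emission and signal to noise measuring lysate protein binding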
[10] = system: Sonic hedgehog protein (Shh); test: small-molecule binders of Shh protein, primary screen, biochemical, small-molecule microarray, 635/667 nm fluorescence (AID 1151); settings: small-molecule microarray binding, 635 nm fluorescence; higher = more signal;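 note: Shh protein binding to compounds spotted on small-molecule microarray slides; score combines spot fluorescence intensity with signal-to-noise across triplicate slides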
[11] = E. coli DRC41 culture turbidity changes, primary screen, E. coli filamentation inducer project, strain DRC41, OD650, 48 h (AID 1152);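 note: E. coli MC1000 strain DRC41 lacking acrAB efflux pump and sulA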; settings: E. coli DRC41 (acrAB sulA), higher = more signal, called active from +8 up or from −8 down
[12] = small-molecule binders of probe aLefty1, primary screen, biochemical, small-molecule microarray, 635/667 nm fluorescence (AID 1153); settings: higher = more signal;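 note: score merges spot fluorescence with signal-to-noise ratio from the scanned slide images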
[13] = PSAC antagonists in infected red cells, primary screen, cell-based, P. falciparum Indochina, OD700, 1 h (AID 1154); settings: P. falciparum Indochina infected RBC osmotic lysis, higher = more signal, called active from +8 up or from −8 down
[14] = PSAC antagonists in infected red cells, primary screen, cell-based, P. falciparum Indochina, OD700, 2 h (AID 1155);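 note: lysis reports solute entry through the parasite surface anion channel PSAC; channel blockers reduce lysis of infected cells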; settings: P. falciparum Indochina infected erythrocytes, osmotic lysis OD700; higher = more signal, called active from +8 up or from −8 down
[15] = osmotic lysis modulators in infected erythrocytes, primary screen, PSAC antagonist project, cell-based, P. falciparum Indochina, OD700, 3 h (AID 1156); settings: higher = more signal, called active from +8 up or from −8 down
[16] = PSAC antagonists in infected red cells, primary screen, cell-based, P. falciparum Indochina, OD700, 18 h (AID 1157); settings: P. falciparum Indochina infected erythrocytes, osmotic lysis OD700, 18 h; higher = more signal, called active from +8 up or from −8 down
[17] = modulators of S6 phosphorylation in cells, primary screen, cell-based, A549, cytoblot, luminescence, serum-stimulated (AID 1158); settings: A549 phospho-S6 cytoblot, 5 h, higher = more signal;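 note: serum-stimulated A549 lung adenocarcinoma cells; signal is phosphorylated S6 detected by cytoblot immunostaining with HRP secondary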
[18] = molecular target: NADPH oxidase 2 (Homo sapiens) (UniProt P04839); test: NOX2-dependent H2O2 signal modulators, primary screen, NOX inhibitor project, cell-based, HEK293-NOX2, PMA-stimulated, Amplex Red fluorescence (AID 1159); settings: 45 min, higher = more signal, called active from +8 up or from −8 down; note: test concentration not given here
[19] = molecular target: NADPH oxidase 4 (Homo sapiens) (UniProt Q9NPH5); test: NOX4-dependent H2O2 signal modulators, primary screen, NOX inhibitor project, cell-based, HEK293-NOX4, tetracycline-induced, Amplex Red fluorescence (AID 1160); settings: 45 min, higher = more signal, called active from +8 up or from −8 down
[20] = molecular target: NADPH oxidase 5 (Homo sapiens) (UniProt Q96PH1); test: NOX5-dependent H2O2 signal modulators, primary screen, NOX inhibitor project, cell-based, HEK293-NOX5, Amplex Red fluorescence (AID 1161); settings: HEK293-NOX5, ionomycin, 45 min, higher = more signal
NADPH oxidase 5 (Homo sapiens), sequence (Q96PH1 whole entry, looked up): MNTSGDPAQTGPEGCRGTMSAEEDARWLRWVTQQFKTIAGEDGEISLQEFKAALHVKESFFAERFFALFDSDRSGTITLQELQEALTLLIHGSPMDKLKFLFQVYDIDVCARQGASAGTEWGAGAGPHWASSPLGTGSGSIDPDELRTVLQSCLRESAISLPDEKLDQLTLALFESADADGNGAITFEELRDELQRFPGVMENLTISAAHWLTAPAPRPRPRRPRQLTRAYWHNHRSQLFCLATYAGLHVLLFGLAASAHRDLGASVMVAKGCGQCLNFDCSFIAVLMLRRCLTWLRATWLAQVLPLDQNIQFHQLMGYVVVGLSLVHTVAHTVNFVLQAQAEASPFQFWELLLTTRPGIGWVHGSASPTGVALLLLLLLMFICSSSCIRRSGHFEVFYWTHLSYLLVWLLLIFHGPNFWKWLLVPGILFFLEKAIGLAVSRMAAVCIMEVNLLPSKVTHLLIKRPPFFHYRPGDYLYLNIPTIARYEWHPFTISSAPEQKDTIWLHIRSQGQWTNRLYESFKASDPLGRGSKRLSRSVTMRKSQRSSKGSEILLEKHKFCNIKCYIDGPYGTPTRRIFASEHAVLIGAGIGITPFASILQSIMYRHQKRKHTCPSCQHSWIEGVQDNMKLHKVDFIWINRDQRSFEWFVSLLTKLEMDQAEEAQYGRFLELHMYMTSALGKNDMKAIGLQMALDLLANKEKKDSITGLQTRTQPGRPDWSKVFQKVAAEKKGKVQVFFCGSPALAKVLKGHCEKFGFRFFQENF

Torsin-1A (Homo sapiens), sequence (O14656 whole entry, looked up): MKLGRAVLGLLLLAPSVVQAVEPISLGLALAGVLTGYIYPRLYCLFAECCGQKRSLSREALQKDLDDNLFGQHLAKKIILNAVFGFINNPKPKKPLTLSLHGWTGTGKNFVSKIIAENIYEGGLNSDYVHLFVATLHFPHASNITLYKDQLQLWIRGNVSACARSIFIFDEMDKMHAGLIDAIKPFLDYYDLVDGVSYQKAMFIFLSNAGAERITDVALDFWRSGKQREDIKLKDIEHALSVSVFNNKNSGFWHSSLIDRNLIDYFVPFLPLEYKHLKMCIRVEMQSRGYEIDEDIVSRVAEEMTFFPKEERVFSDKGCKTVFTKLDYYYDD
Streptavidin (Streptomyces avidinii), sequence (P22629 whole entry, looked up): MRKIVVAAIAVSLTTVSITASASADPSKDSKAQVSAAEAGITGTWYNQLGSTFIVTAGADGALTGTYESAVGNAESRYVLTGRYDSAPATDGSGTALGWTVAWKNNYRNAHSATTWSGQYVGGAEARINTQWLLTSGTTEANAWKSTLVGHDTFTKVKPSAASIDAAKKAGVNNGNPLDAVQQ
NADPH oxidase 2 (Homo sapiens), sequence (P04839 whole entry, looked up): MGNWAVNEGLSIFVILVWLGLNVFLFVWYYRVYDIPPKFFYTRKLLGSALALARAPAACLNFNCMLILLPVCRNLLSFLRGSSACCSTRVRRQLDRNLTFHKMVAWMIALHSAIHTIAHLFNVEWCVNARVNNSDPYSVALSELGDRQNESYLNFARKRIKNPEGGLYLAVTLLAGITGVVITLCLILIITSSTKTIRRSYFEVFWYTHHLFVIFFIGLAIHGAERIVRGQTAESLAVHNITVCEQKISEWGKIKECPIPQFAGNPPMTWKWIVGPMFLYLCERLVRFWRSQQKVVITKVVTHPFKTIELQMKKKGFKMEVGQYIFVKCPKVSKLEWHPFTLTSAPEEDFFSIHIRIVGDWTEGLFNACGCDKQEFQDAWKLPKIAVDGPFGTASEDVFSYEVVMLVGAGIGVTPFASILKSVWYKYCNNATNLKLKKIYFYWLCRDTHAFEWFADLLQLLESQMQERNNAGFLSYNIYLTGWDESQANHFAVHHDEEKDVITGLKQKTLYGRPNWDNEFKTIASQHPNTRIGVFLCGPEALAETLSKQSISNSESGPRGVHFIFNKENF
NADPH oxidase 4 (Homo sapiens), sequence (Q9NPH5 whole entry, looked up): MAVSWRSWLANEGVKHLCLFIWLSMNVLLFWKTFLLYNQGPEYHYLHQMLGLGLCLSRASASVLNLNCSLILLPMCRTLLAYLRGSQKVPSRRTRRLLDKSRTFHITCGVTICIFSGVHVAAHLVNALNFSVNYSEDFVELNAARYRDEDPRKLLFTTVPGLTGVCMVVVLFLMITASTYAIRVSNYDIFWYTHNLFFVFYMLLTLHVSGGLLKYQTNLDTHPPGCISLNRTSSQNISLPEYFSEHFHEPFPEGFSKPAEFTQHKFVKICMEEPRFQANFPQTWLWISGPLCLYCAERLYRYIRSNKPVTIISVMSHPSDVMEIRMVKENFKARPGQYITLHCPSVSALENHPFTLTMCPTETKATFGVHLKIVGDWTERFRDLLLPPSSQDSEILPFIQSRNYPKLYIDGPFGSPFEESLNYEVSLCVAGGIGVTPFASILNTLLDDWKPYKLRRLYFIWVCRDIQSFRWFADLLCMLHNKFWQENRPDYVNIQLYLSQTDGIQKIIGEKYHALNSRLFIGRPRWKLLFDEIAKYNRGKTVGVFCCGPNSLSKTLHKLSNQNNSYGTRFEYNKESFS

Compound	composite z-score [1]	z-score [2]	z-score [3]	z-score [4]	z-score [5]	composite z-score [6]	composite z-score [7]	composite z-score [8]	composite z-score [9]	composite z-score [10]	z-score [11]	composite z-score [12]	z-score [13]	z-score [14]	z-score [15]	z-score [16]	z-score [17]	z-score [18]	z-score [19]	z-score [20]
COc1ccccc1CN1C(=O)c2ccccc2[C@@]2(Cc3ccccc3N(CC(C)C)C2=O)[C@@H]1c1ccc(CO)cc1	-0.37	0.332 (inactive)	0.8 (inactive)	-0.412 (inactive)	0.462 (inactive)	-0.551	0.027	-0.913	-0.0676	-0.452	-0.12 (inactive)	-0.827	0.226 (inactive)	0.215 (inactive)	0.297 (inactive)	0.109 (inactive)	0.0317	-0.0964 (inactive)	0.11 (inactive)	1.12
COC(=O)[C@@]1(Cc2ccc(F)cc2)[C@H]2c3cc(C(=O)N4CCCC4)n(Cc4ccc(S(C)(=O)=O)cc4)c3C[C@H]2CN1C(=O)c1ccccc1	0.196	-1.71 (inactive)	0.53 (inactive)	0.39 (inactive)	0.363 (inactive)	1.19	0.864	0.181	0.861	-0.716	-1.75 (inactive)	1.24	2.29 (inactive)	0.675 (inactive)	0.775 (inactive)	0.643 (inactive)	-0.339	0.949 (inactive)	-0.138 (inactive)	-0.744
COc1ccc(C#Cc2ccc3c(c2)[C@]2(C(=O)N3)[C@H](C(=O)NC[C@H](O)c3ccccc3)[C@H]3C(=O)O[C@H](c4ccccc4)[C@H](c4ccccc4)N3[C@@H]2c2ccc(O)cc2)cc1	0.288	-2.62 (inactive)	-1.1 (inactive)	-0.141 (inactive)	-0.301 (inactive)	0.539	-0.128	0.179	0.587	1.24	0.078 (inactive)	-0.0984	-0.476 (inactive)	0.657 (inactive)	-1.03 (inactive)	0.909 (inactive)	-0.434	1.25 (inactive)	0.118 (inactive)	-0.339
